# The list is not random: actives were taken first. Their share in the collection is about 5%.
# ALR H2O2 inh – human ALR oxidase inhibition via reduced H2O2; inhibition, % (test concentration not listed); AID 485317; purified ALR, DTT oxidation, H2O2 HRP-luminol luminescence; actives 3.8% (n = 290,000);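 active means mean replicate inhibition above about 79%, with every replicate also reaching it, limit read from the data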
# CHT allo act – allosterically activates the human high affinity choline transporter | B-score at 10 µM | CHT-expressing cells, membrane potential dye, choline EC20; stronger effect = higher value; LV-AA mutant CHT in HEK293 cells | Q9GZV3 | actives 0.49% (n = 310,000);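 active means initial fluorescence not abnormally high and integrated response B-score, plate-corrected, over 3 SD above library mean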
# Target sequence (Q9GZV3 whole entry, looked up): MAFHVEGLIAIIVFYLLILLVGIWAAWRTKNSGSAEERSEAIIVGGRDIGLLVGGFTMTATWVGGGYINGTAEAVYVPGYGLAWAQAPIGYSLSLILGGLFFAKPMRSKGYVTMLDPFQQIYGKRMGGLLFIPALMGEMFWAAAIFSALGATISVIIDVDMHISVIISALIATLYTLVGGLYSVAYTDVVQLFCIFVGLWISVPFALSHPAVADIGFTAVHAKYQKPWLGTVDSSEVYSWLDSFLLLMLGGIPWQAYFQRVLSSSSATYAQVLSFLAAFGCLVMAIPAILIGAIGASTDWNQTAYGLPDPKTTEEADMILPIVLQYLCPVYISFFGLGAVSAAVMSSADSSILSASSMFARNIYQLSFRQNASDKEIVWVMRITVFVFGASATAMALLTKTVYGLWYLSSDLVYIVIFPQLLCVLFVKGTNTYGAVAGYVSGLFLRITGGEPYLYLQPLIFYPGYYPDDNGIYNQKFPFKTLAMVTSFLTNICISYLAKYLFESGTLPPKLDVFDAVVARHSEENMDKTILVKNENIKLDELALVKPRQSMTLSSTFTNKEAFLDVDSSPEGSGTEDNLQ
# AI-2 QS modul – modulators of Vibrio harveyi AI-2 quorum sensing system; AID 2094; Vibrio harveyi JMH597 AI-2 luminescence/OD600 ratio, 9 h; stronger effect = lower value; strain lacks LuxN and CqsS sensors; 0 = neutral-control median; activity change, % at 7.5 µM; actives 0.4% (n = 300,000); in the data active means activity change below about -75%, passing the limit was not always enough;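 further: luminescence divided by OD600 gain over 9 h not by final OD600 alone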
# CHT inh – inhibitors of human choline transporter CHT; Q9GZV3; CHT-expressing cells, membrane potential dye, choline response; stronger effect = lower value; B-score at 10 µM; actives 0.86% (n = 310,000); AID 488975;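 active means B-score over 3 SD under the library average, and starting fluorescence ratio not unusually high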;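 further: choline stimulus applied at its EC90 after an EC20 pre-addition; B-score computed on integrated fluorescence ratio after choline addition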
# PREPL inh – human PREPL enzyme inhibition; Q4J6C6; recombinant PREPL, fluorescence polarization activity-based probe; inhibition, % at 5.96 µM; actives 0.68% (n = 320,000); AID 2751; in the data active means inhibition above about 43%;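 further: 0% = enzyme with DMSO and 100% = wells lacking enzyme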
# CHT act confirm – human CHT activation, confirmatory screen; activation, % at 10 µM; CHT-expressing cells, membrane potential dye fluorescence (FDSS); % of choline EC20–EC90 response window; HEK293 expressing CHT LV-AA mutant; choline added at its EC20; actives 91% (n = 2,500); shares compounds with CHT allo act;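 active means primary screen active, with duplicate mean activation above negative control mean plus 3 SD, cut at about 11% in these data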
# HEK293 MP dye – counter-screen for CHT activators: effect in parental HEK293 cells; shares compounds with CHT allo act; membrane potential dye fluorescence (FDSS); measured after EC20 choline addition; ratio readout change at 10 µM, hits read low; actives 62% (n = 2,500); AID 623908;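 active means duplicate-averaged ratio beyond 3 SD from buffer wells, up or down, though filed actives are nearly all decreases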
# The depositor's hits bear a star; i = inactive; nt = no result given.
SMILES,ALR H2O2 inh,CHT allo act,AI-2 QS modul,CHT inh,PREPL inh,CHT act confirm,HEK293 MP dye
C1=NCCc2c1[nH]c1ccccc21,-2,i,13,i,22,nt,nt
Cc1cc(NC(=O)CCl)nn1C,-6,i,24,i,18,nt,nt
CN1CCN(c2ccc([N+](=O)[O-])c(SCCO)c2)CC1,-10,6.8*,12,i,1,37*,-65*
CN1CCN(c2ccc([N+](=O)[O-])c(NCC3CCCO3)c2)CC1 (stereo not drawn),-4,6.3*,-6,i,-3,52*,-51*
O=C1CC(=O)N(c2cccc(Br)c2)C(=O)N1,25,i,19,i,-7,nt,nt
C/C(=N\N1CCCCCC1)c1c(O)n(C2CCCCC2)c(=O)[nH]c1=O,28,i,13,i,-5,nt,nt
CCN1CCN(S(=O)(=O)c2cnc(Cl)c(Br)c2)CC1,9,i,25,i,5,nt,nt
CC1=CC(=C2C(=O)NC(=S)NC2=O)C=C(C(F)(F)F)N1C,-2,i,12,i,2,nt,nt
